The campaign covered roughly 310,000 compounds. About 18,000 (5.8%) were called active. Roughly 22% stayed inconclusive and do not appear here. The call rests on the fitted dose curve; in most records, active means well fitted inhibition curve with a large enough effect; inconclusive means small, poorly fitted or top-dose-only effect, or another doubt; inactive means no such curve, though single readings can be large or run the other way. Many of the other results were omitted from the sample, so actives are more common in it than they were.
Experiment: Primary qHTS for delayed death inhibitors of the malarial parasite plastid, 48 hour incubation
Conditions: P. falciparum luciferase growth in erythrocytes; series mostly up to 28.7 µM; activity change, negative = inhibition: at the top concentration
Method in brief: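 First compound was added to culture medium, then infected red cells at 0.1% parasitemia and 2% hematocrit (final). After incubation at 37 C under 5% CO2, luciferase detection reagent was dispensed and light output recorded.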
On the % scale 0 is the no-effect control and ±100 the full control effect; potency means the concentration at half of the fitted maximal effect.

SMILES | activity change, negative = inhibition | Potency
O=C(Nc1ccccc1)N1CCN(C2c3ccccc3-c3ccccc32)CC1 | – | 2.62 µM (active)
CCN1CCN(C(=O)N(Cc2ccc(Cl)cc2)S(=O)(=O)c2ccc(C)cc2)CC1 | 1.47% (inactive) | –
COc1ccc(C(CNC(=O)COc2ccccc2OC)N2CCCCC2)cc1 (configuration not stated) | -3.54% (inactive) | –
O=C(CN(C(=O)c1csnn1)c1ccc(Br)cc1)NC1CCCC1 | 18.7% (inactive) | –
CSC(=S)N/N=C/c1c[nH]c2ccccc12 | 17.1% (inactive) | –
COc1ccc(CCNS(=O)(=O)c2cn(C)nc2C)cc1 | 32.5% (inactive) | –
Cc1cccc(C)c1NC(=O)C1(N(C(=O)c2ccccn2)c2ccc(O)cc2)CCCCC1 | -0.862% (inactive) | –
O=C(Nc1ccccc1C(=O)NCCCn1ccnc1)c1ccc(Cl)cc1Cl | – | 9.28 µM (active)
CCOC(=O)c1c(CN2CCOCC2)n(-c2ccccc2)c2ccc(O)cc12 | – | 10.4 µM (active)
CCOc1c(Nc2cccc(Cl)c2)c(=O)c1=O | – | 7.38 µM (active)
CCN(CC)CCN(C(=O)c1ccc(S(=O)(=O)N2CCOCC2)cc1)c1nc2cc3c(cc2s1)OCCO3 | 18.7% (inactive) | –
CCc1ccc(S(=O)(=O)N/N=C\c2ccc([N+](=O)[O-])o2)cc1 | 25.8% (inactive) | –
CCOC(=O)C(Cc1ccccc1)NC(=O)CCC(=O)c1ccc(OC)cc1 (configuration not stated) | -19.8% (inactive) | –
COC(=O)c1cc(CNC(=O)CC(C)c2ccccc2)ccc1OC (configuration not stated) | 6.94% (inactive) | –
CN(CC(=O)Nc1cccc(F)c1)C(=O)C1=COCCO1 | -28.3% (inactive) | –
COc1cc(C(C(=O)NC2CCCC2)N(Cc2ccccc2)C(=O)c2snc(C(N)=O)c2N)ccc1O (configuration not stated) | -28.9% (inactive) | –
CC(=O)N/C(=N/c1nc(C)cc(C)n1)Nc1ccc(F)cc1F | -15.7% (inactive) | –
O=C(OCC(=O)N1CCc2ccccc21)c1ccc([N+](=O)[O-])cc1 | -15.6% (inactive) | –
COc1ccc(-c2c3c(=O)n(C)c(=O)n(C)c3cn2-c2cccc(OC)c2)cc1 | – | 11.7 µM (active)
CC1=C(C(=O)OC(C)(C)C)C(c2ccc(Br)cc2)NC(=O)N1CCCC(=O)O (configuration not stated) | 2.52% (inactive) | –
Cc1cccc(C(=O)Nc2ccc(Oc3cnccn3)cc2)c1 | 51.8% (inactive) | –
Cc1nc2nc(C)c(NS(=O)(=O)c3ccc(C(C)(C)C)cc3)c(=O)n2[nH]1 | 17.4% (inactive) | –
O=C(Cc1ccccc1)Nc1ccc(C(=O)Nc2ccccc2C(=O)O)cc1 | -11.1% (inactive) | –

SMILES | activity change, negative = inhibition | Potency
O=C(COCc1cc(-c2ccc3c(c2)OCO3)on1)N1CCN(c2cccc(Cl)c2)CC1 | 27.3% (inactive) | –
COc1ccc(N2CCN(C(=O)CNC(=O)c3ccc(Br)o3)CC2)cc1 | -1.91% (inactive) | –
COc1ccc(C2=NN(C(C)=O)C(c3ccccc3)C2)cc1 (configuration not stated) | 23% (inactive) | –
COc1cc(NS(=O)(=O)c2ccc(NC(=S)NC(=O)c3ccc(Br)cc3)cc2)ncn1 | 12.6% (inactive) | –
CC(=O)c1ccc(S(=O)(=O)Nc2ccc(-c3ccc4nncn4n3)cc2)cc1 | -20.6% (inactive) | –
CCn1c(=S)sc2c(=O)n(CC(=O)Nc3ccc(OC)cc3)c(C)nc21 | 33.1% (inactive) | –
Cc1ccc(NC(=O)CN(C)C(=O)c2ccc(Br)o2)cc1 | 4.06% (inactive) | –
COc1ccc(S(=O)(=O)Nc2cc(C)on2)cc1NC(C)=O | -8.24% (inactive) | –
O=C(Nc1ccc([N+](=O)[O-])cc1)OCCc1ccccn1 | 40.9% (inactive) | –
CNC(=O)NC(=O)C(C)N1CCN(C/C=C/c2ccccc2)CC1 (configuration not stated) | -4.98% (inactive) | –
COc1ccc(C(=O)NCC(=O)N/N=C/c2ccc([N+](=O)[O-])s2)cc1OC | -25.4% (inactive) | –
CCOc1ccccc1/C=N/Nc1nc2ccccc2o1 | -29.1% (inactive) | –
c1ccc2c(c1)CCc1snnc1-2 | 23.2% (inactive) | –
COc1ccccc1NC(=O)CSc1nnc(Cc2cccn2C)n1-c1ccc(F)cc1 | – | 10.4 µM (active)
CN(CCOc1ccc(Br)cc1)CC(=O)Nc1cccc(S(=O)(=O)NC2=NCCC2)c1 | -18.4% (inactive) | –
Cc1ccc(C(C)C)c(OCCSc2nc3ccccc3n2CC(=O)O)c1 | -1.15% (inactive) | –
CCCNC(=O)c1ccc(N2CCC3(CC2)CC(c2cccc(Br)c2)=NO3)c(NC(=O)c2ccco2)c1 | – | 0.738 µM (active)
Cc1cccc2[nH]c(CN(C)C(=O)C3CCC(=O)N(CCc4ccccc4)C3)nc12 (configuration not stated) | -17.7% (inactive) | –
Cc1ccc(-n2ncc(C(=O)NC3CC3)c2C2CCN(C(=O)OC(C)(C)C)CC2)c(C)c1 | – | 10.4 µM (active)
COc1ccccc1C(=O)COC(=O)CSCC(=O)Nc1cc(C)on1 | 37.2% (inactive) | –
O=C(CC1N=C2c3ccccc3N=C(SCc3ccccc3Cl)N2C1=O)NCc1ccco1 (configuration not stated) | – | 4.65 µM (active)
CN1c2ccc([N+](=O)[O-])cc2C(C)(C)C12C=Cc1cc(C(=O)O)ccc1O2 (configuration not stated) | 16.2% [at 0.00184 µM] (inactive) | –
N#Cc1cccc(OC(=O)c2ccc3c(=O)n4c(nc3c2)CCC4)c1 | 6.32% (inactive) | –

SMILES | activity change, negative = inhibition | Potency
COc1cccc(-c2coc3cc4oc(=O)c(CC(=O)O)c(C)c4cc23)c1 | -6.56% (inactive) | –
CS(=O)(=O)N1CCN=C1SCc1ccc(F)cc1 | -13.1% (inactive) | –
CCOc1ccc(-n2c(O)c(/C=N/Nc3nc(C)cc(C)n3)c3ccccc3c2=O)cc1 | – | 4.15 µM (active)
CCC(=O)N1CCCc2ccccc21 | 0.0597% (inactive) | –
Cn1cccc1C(=O)NNC(=O)COc1ccc(Br)cc1 | 4.6% (inactive) | –
CCc1ccc(-c2cc(C(=O)NN3CCN(C)CC3)c3ccccc3n2)cc1 | -61.6% (inactive) | –
CCOc1ccccc1NC(=O)CCc1nnc2ccc(NCc3ccco3)nn12 | -8.77% (inactive) | –
CNS(=O)(=O)c1ccc(NC(=O)C2CC(=O)N(c3ccc(Cl)cc3)C2)cc1 (configuration not stated) | -7.43% (inactive) | –
O=C(CN1CCOCC1)Nc1cc(Cl)ccc1Cl | 12.8% (inactive) | –
CCCCc1ccc(NC(=O)CN2C(=O)NC(Cc3ccccc3)C2=O)cc1 (configuration not stated) | -23.3% (inactive) | –
CCc1nc2nc(C)c(NS(=O)(=O)c3ccc4c(c3)CCCC4)c(=O)n2[nH]1 | 8.15% (inactive) | –
CCn1c(C)cc(=O)cc1-c1ccc(Cl)cc1 | -13.4% (inactive) | –
CCC(=O)Nc1nc2ccccc2n1Cc1ccccc1C | – | 1.47 µM (active)
CCN(CC)c1ccc(C(=O)NNC(=O)CCc2nc3ccccc3c(=O)[nH]2)cc1 | 0% (inactive) | –
CN(Cc1ccccc1)c1nc2c(c(=O)[nH]c(=O)n2C)n1CCSc1nc2ccccc2[nH]1 | – | 8.28 µM (active)
CC(C)CC(=O)Nc1nnc(S(=O)(=O)N(C)c2ccc(Cl)cc2)s1 | 6.02% (inactive) | –
CCCCNC(=O)N1CCCC(N(C)CCc2ccc(OC)c(OC)c2)C1 (configuration not stated) | -0.406% (inactive) | –
COc1cc2ccccc2cc1C(=O)Nc1ccccc1C | 194% (inactive) | –
COc1ccc(CNC(=O)CN2C(=O)NC3(CCCc4sccc43)C2=O)cc1 (configuration not stated) | -0.331% (inactive) | –
O=C(O)c1cc(S(=O)(=O)N(Cc2ccccc2)c2ccccc2)ccc1Cl | 0.616% (inactive) | –
O=C(Nc1cccc(S(=O)(=O)N2CCCCC2)c1)c1ccc2c(c1)OCO2 | 11.6% (inactive) | –
